Screening data: PubChem, National Center for Advancing Translational Sciences (NCATS)
FBPA coupling cs: inhibits coupling enzyme system, counter-screen for aldolase hits | 0.67% of 290,000 active | coupling enzyme system counterscreen, AmpLite Red fluorescence | activity change, negative = inhibition, % at 58.2 µM, hits read low; in the data active = activity change below about -30%
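Counterscreen of the coupled detection system alone, without aldolase: glyceraldehyde-3-phosphate coupling enzymes plus AmpLite Red readout. Compounds at 57.5 uM final, 10 min RT preincubation, 20 min RT reaction, fluorescence 525/598 nm.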
ELG1 DNA repair: blocks ELG1-dependent DNA repair in HEK293T cells; HEK293T ELG1-luciferase reporter, luminescence, 16 h; DNA damage induced by 5-fluorouridine; Potency, µM (doses to about 46.1 µM), for inactives: at the highest dose activity change, negative = inhibition, most hits filed as inhibitors; AID 504467; 2.3% of 330,000 active; also: potency is read from the fitted curve at half-maximal effect; nearly all actives have a fitted effect of over 55% in size
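Overnight (16 hr) co-exposure of 2,000 cells/well to 5-fluorouridine and compound at 37 °C preceded detection. Luciferase was quantified via ONE-Glo luminescence; loss of signal denotes inhibition.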
TSHR antagonist: antagonists of human thyroid stimulating hormone receptor; TSHR-expressing cells, TSH-stimulated cAMP HTRF, 2 h; hits give low values; 0.2% of 330,000 active; P16473; AID 504810; activity change, negative = inhibition, % at 11.5 µM;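 active = activity change below a set negative limit, meaning inhibition stronger than a set level, cut at about -70% in these data; inconclusive = activity change between two set negative limits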
Target sequence (P16473 whole entry, looked up): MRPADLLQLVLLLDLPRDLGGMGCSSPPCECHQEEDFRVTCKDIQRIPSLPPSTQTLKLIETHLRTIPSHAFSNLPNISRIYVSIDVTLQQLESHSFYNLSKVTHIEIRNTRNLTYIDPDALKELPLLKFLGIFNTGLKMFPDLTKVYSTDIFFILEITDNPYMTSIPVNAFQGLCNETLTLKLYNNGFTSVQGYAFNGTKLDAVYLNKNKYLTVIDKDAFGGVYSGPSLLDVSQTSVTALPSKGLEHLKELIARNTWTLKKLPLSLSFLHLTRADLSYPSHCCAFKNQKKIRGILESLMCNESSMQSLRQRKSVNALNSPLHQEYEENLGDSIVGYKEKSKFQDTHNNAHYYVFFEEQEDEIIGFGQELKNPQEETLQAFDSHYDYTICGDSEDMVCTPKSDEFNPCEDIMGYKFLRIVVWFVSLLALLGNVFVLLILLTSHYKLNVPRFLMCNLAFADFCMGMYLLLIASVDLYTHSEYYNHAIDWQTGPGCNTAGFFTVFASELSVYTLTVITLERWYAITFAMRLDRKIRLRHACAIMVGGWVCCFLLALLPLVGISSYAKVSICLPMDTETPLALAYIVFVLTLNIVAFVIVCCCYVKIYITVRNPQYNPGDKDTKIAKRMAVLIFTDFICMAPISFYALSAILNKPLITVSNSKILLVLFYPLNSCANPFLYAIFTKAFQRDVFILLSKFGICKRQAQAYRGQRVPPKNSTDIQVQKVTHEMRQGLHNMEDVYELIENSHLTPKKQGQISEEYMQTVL
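TSHR-expressing cells were treated with compounds, then stimulated with TSH at EC80 (4nM final) for 2 hours at 37 deg C. Cellular cAMP was measured by HTRF competition between lysate cAMP and cAMP-d2 for a cryptate-labelled anti-cAMP antibody.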
RORgamma inh: ROR gamma (mouse) transcription inhibition. AID 2551. Drosophila S2 Gal4-RORgamma UAS-luciferase reporter, 20 h. P51450. 5.4% of 310,000 active. Potency, µM (top dose mostly 53.6 µM), inactives show top-dose activity change, negative = inhibition, most hits filed as inhibitors; also: potency is read from the fitted curve at half-maximal effect; nearly all actives have a fitted effect of over 60% in size
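Luciferase reporter read in Schneider cells carrying Gal4-RORγ (mouse) and UAS-Photinus luciferase; cells given compound 1 h before 700 uM copper sulfate induction, then incubated 20 h at ambient temperature.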
VP16 counter: inhibits Gal4-VP16 luciferase reporter, ROR gamma counter-screen. Drosophila S2 Gal4-VP16 UAS-luciferase, luminescence, 20 h. Potency, µM (doses to about 53.6 µM), for inactives: at the highest dose activity, negative = inhibition, usual class: inhibitors. 3.5% of 310,000 active;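 also: Gal4-VP16 expression switched on by copper sulfate through the metallothionein promoter; potency is read from the fitted curve at half-maximal effect; nearly all actives have a fitted effect of over 50% in size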
Starred values were filed as active, the others as inactive; ? = inconclusive; . = not tested or not shown; [ ] = remark or other dose. Only some compounds are listed: those with a hit (about 8% of all), similar ones and a draw of the others. Unless noted, calls follow the shape of the dose curve; as a rule, active = well fitted curve in the direction sought with a large enough effect; inconclusive = small, poorly fitted or top-dose-only effect, or another doubt; inactive = no such curve, though single readings can be large; an effect the other way counts as inactive or inconclusive. % is scaled to controls: 0 for no effect and ±100 for the full control effect.

SMILES	FBPA coupling cs	ELG1 DNA repair	TSHR antagonist	RORgamma inh	VP16 counter
COc1ccc(CCNc2ncnc3c2c(C)c(C)n3CCO)cc1OC	-1	23µM*	-9	?	?
CC1Cc2ccccc2N1S(=O)(=O)c1cccc(C(=O)NCCCO)c1 (stereo unspecified)	0	-3%	0	38%	-10%
COC(=O)c1c(-c2ccc(C)cc2)csc1NC(=S)NC(=O)c1ccc(F)cc1	1	0%	5	2.5µM*	5µM*
O=C(COC(=O)C1=COCCO1)Nc1cc(Cl)c(Cl)cc1Cl	.	?	-19	.	.
CC(=O)N(Cc1ccc(F)cc1)C1=C(NCc2ccccc2)C(=O)c2ccccc2C1=O	-55*	21µM*	12	13µM*	?
Cc1cc(N2C(=O)c3ccc(C(=O)Nc4ccc(CC(=O)O)cc4)cc3C2=O)no1	-1	22%	42	-1%	-10%
CN1CCN(C(c2ccccn2)c2cc(Cl)c3cccnc3c2O)CC1 (stereo unspecified)	-7	2%	10	1.4µM*	5µM*
COC(=O)CCC(=O)Oc1ccc(OC(=O)CCC(=O)OC)cc1	-1	?	7	13µM*	?
COc1ccc(/C=N/NC(=O)c2[nH]c(C)c(C(=O)N/N=C/c3ccc(OC)cc3)c2C)cc1	3	21µM*	-12	33%	-6%
CCOCC(=O)Nc1nc2ccc(C)cc2s1	-2	?	-16	-39%	-29%
C/C(=N\NC(=O)c1ccccc1O)c1ccc(Br)s1	-4	?	-11	2µM*	2µM*
Cc1ccc(S(=O)(=O)Nc2cc(C)cn(Cc3ccccc3)c2=O)cc1	-20	?	-8	?	14µM*
CCOC(=O)c1c(C(=O)OCC)c(C)n(CCc2ccc(OC)c(OC)c2)c1C	-3	15µM*	3	25%	-6%
CCC(C)(C)NC(=S)Nc1ccc(-c2nc3ccc(C)cc3s2)cc1	4	?	-2	8%	-15%
O=C(NCc1n[nH]c(=S)n1-c1cccc(C(F)(F)F)c1)c1ccco1	1	-2%	-36	-30%	1%
CC(=O)NC(c1ccco1)c1cc(Br)c2cccnc2c1O (stereo unspecified)	.	.	-7	.	.
O=C(Nc1ccc2c(c1)CCC2)c1ccc(F)cc1	-6	?	-12	?	?
O=C(CCCc1nc(-c2ccc(Cl)cc2)no1)Nc1cccnc1	5	?	-22	16µM*	11µM*
Cc1cc(C)nc(-n2nc(C)cc2NC(=O)CN2CCc3ccccc3C2)n1	-5	3.7µM*	-19	0.79µM*	2.8µM*
O=S(=O)(/N=C(/Nc1cccnc1)c1ccccc1)c1ccc(F)cc1F	.	16%	-1	.	.
CC1CCN(c2ccc(NC(=O)Cc3ccccc3)cc2)CC1	0	?	4	24%	-15%
COc1ccc(C2=Nn3c(nnc3-c3ccc(OC)cc3OC)SC2)c(OC)c1	1	.	.	31%	-8%
C(=N\Nc1nc2ccccc2[nH]1)/c1ccccc1	0	?	-5	10µM*	?
COc1ccc(/C(O)=C2/C(=O)C(=O)N(c3ccccn3)C2c2cccc(Cl)c2)cc1 (stereo unspecified)	3	-3%	-6	3%	16%
CCOC(=O)C1CCN(C(=O)C2CCN(S(=O)(=O)c3ccc4c(c3)CC(C)N4C(C)=O)CC2)CC1 (stereo unspecified)	1	10µM*	-42	10%	2%
SMILES	FBPA coupling cs	ELG1 DNA repair	TSHR antagonist	RORgamma inh	VP16 counter
CN(Cc1ccco1)c1cc(-c2cccc(NS(C)(=O)=O)c2)ncn1	-3	.	.	36%	-23%
COC(=O)[C@@]1(Cc2ccc(OC)cc2)[C@@H]2[C@@H](CC(=O)[C@H]2CC(=O)C(=O)N2CCCC2)CN1C(=O)c1ccccc1	4	.	.	-16%	4%
Fc1ccc(NC(=S)N/N=C/c2ccc(F)c(F)c2)c(F)c1	0	8%	-7	1.1µM*	2.5µM*
Cc1nnc(NC(=O)c2ccc3c(c2)OCO3)s1	-4	?	5	-43%	-16%
C=Cc1ccc(Cn2c(=O)n(CCCOC)c(=O)c3sccc32)cc1	2	21µM*	-16	7%	5%
CCCC(=O)Nc1ccc(-c2nc3cc(C)c(C)cc3o2)cc1	5	?	-7	1.3µM*	?
Cc1ccc(OCCC(=O)N2CCN(c3ccc(O)cc3)CC2)cc1	-4	7.3µM*	-2	-4%	3%
C/C(=N\O)c1c(O)cc(-c2ccccc2)n(-c2ccccc2)c1=O	-9	-10%	-3	?	0%
Cc1ccc2nc(Nc3ccc(Cl)cc3)c3nncn3c2c1	1	5%	-1	8%	-12%
Cc1cccc(OCCn2cc(/C=N/NC(=O)c3ccncc3)c3ccccc32)c1	6	21µM*	-9	4.5µM*	5.6µM*
Cc1nc(N2CCC(C)CC2)c2c(C)c(C(=O)Nc3ccc(C)c(F)c3)sc2n1	3	-14%	15	16%	-3%
Cc1ccc(OCC(=O)NCCNC(=O)c2ccncc2)cc1C	2	?	15	-11%	2%
CN1CCN(C(=O)c2ccc(CSc3nc4ccncc4n3Cc3ccc(F)cc3)cc2)CC1	1	4%	-1	14%	-6%
COP(=O)(OC)c1nc(-c2ccc(C)cc2)oc1N1CCCCC1	-3	-7%	4	-3%	-2%
CC(=O)c1cn(C(=O)c2ccc(Cl)cc2)c2ccccc12	0	4%	-3	-11%	1%
COC(=O)C1=C(C)N(Cc2ccccc2)C(=NCC(C)C)N[C@H]1c1ccc(Br)cc1	-4	.	-9	1.8µM*	7.1µM*
Cc1ccc(OCc2nnc(SCC(=O)CC(=O)Nc3ccccc3)o2)cc1	0	0%	-7	13µM*	?
COc1ccccc1CCNC(=O)c1ccc2nc[nH]c2c1	.	?	9	18%	-3%
COc1ccccc1CNC(=S)Nc1ccc(F)cc1	-1	-22%	3	7.9µM*	6.3µM*
CCn1c(/C=C\c2ccccc2C)nc2ccccc2c1=O	1	-16%	-16	-17%	28%
COC(=O)[C@@]1(C)CCC[C@@]2(C)c3ccc(O)c(C(C)C)c3CCC21 (stereo partly specified)	-6	.	.	?	?
CCN=c1scc(-c2ccc(F)cc2)n1/N=C/c1ccccn1	-1	?	-23	18µM*	2%
COc1ccc(-c2cn[nH]c2-c2ccc(OCc3ccccc3F)cc2O)cc1OC	-4	?	-7	?	?
COC(=O)NC(c1ccccc1)C(C#N)C(=O)OC (stereo unspecified)	-2	.	.	-16%[10 µM]	-3%[10 µM]
CN(C)CCCN(C(=O)CCOc1ccccc1)c1nc2c(F)cccc2s1	4	13%	-12	8.9µM*	-30%
CC1=CCC(C(=O)O)C(C(=O)Nc2ccc(-c3nc4ccc(C)cc4s3)cc2)C1 (stereo unspecified)	5	?	-9	-20%	-22%
